Data taken from PubChem BioAssay (NCI).
Compounds without any hit were thinned out: in the full panel of roughly 83,000, 20% have a hit.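 Plates (96-well) were seeded with cells, treated with compound at one concentration, and incubated for 48 hours before percent growth was determined.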 Active and inactive are the calls of the source. The calls were made as follows: active = growth percent below 10; inactive = the rest.

Key:
Experiment in all cases: NCI-60 one-dose screen, 48 h (100 = growth as untreated, 0 = no growth, -100 = all killed)
Details in all cases: 10 µM unless noted
[1] = system: T-47D breast
[2] = system: MDA-MB-435 melanoma
[3] = system: SW-620 colon
[4] = system: MCF7 breast
[5] = system: HCT-116 colon
[6] = system: HCC-2998 colon
[7] = system: KM12 colon
[8] = system: BT-549 breast

Measured: growth

O=Nc1c2cccnc2n2nnc3ccc(Cl)cc3c12
active: [3] -67.3% | [4] -10.6% | [5] 0.54%
inactive: [1] 12.1% | [2] 70.4% | [6] 93.1% | [7] 25.2%

COc1cccc(C=Nc2cc(C(C)C)c(O)cc2C)c1O
inactive: [1] 51.7% | [8] 101% | [3] 105% | [4] 92.5% | [5] 99.1% | [6] 115% | [7] 109%

COc1cc(/C=C/c2cc(/C=C/c3ccc(O)c(OC)c3)n(C(=O)Cc3ccccc3)n2)ccc1O
active: [1] -7.75% | [2] -10.2% | [3] 4.63% | [4] -0.783% | [5] 1.23% | [7] 9.39%
inactive: [6] 17.2%

CN1C(=O)C(C2=NN(C=O)C(c3ccc(F)cc3)C2)C(=O)N(C)C1=O (centres undefined)
inactive: [1] 92.9% | [2] 102% | [4] 93.4% | [5] 98.7% | [6] 97.5% | [7] 99.9%

O=C(COc1cccc(/C=C2\Oc3ccc4ccccc4c3C2=O)c1)c1ccc(Cl)cc1
inactive: [1] 62.6% | [2] 96.1% | [3] 36% | [4] 63.9% | [5] 41.7% | [6] 87.5% | [7] 96.5%

COc1ccc(CC(=O)Nc2nn3c(-c4cc(C(F)(F)F)cc(C(F)(F)F)c4)nnc3s2)cc1
inactive: [1] 42.7% | [2] 57.1% | [3] 84.2% | [4] 66.9% | [5] 61.9% | [7] 65.7%

CSc1nc(-c2ccc(O)cc2O)c2c(=O)[nH]c(Nc3ccc(S(=O)(=O)Nc4nc(C)cc(C)n4)cc3)nc2n1
inactive: [1] 91.5% | [2] 196% | [3] 108% | [4] 113% | [5] 101% | [7] 102%

COc1ccc2c(c1)CC[C@@H]1[C@@H]2CC[C@]2(C)[C@@H](O)C(=O)C[C@@H]12
inactive: [1] 106% | [2] 102% | [3] 105% | [4] 129% | [5] 99.7% | [7] 110%

COc1ccc2[nH]c(=O)c(CNc3ccc(Nc4nccc(-c5ccc(Cl)cc5)n4)cc3)cc2c1
inactive: [1] 65.9% | [2] 104% | [4] 71.8% | [5] 91.1% | [6] 106% | [7] 85.4%

CCSc1nc(-c2ccc(F)cc2)c(C#N)c(=O)[nH]1
inactive: [1] 120% | [2] 101% | [3] 107% | [4] 102% | [5] 109% | [6] 99.8% | [7] 100%

COc1cc(C2CC(C3C(=O)N(C)C(=O)N(C)C3=O)=NN2C=O)cc(OC)c1OC (centres undefined)
inactive: [1] 83.8% | [2] 101% | [3] 97.7% | [4] 97.6% | [5] 102% | [7] 102%

C(=C1c2ccccc2-c2ccccc21)c1ccncc1
inactive: [1] 72.2% | [3] 17.1% | [4] 18.8% | [5] 16.4% | [6] 66.6% | [7] 18.5%
active: [2] -21.7%

NS(=O)(=O)c1ccc(N2CC(c3nc4ccccc4[nH]3)CC2=O)cc1 (centres undefined)
inactive: [1] 88.8% | [2] 104% | [4] 94.9% | [5] 104% | [6] 99.1% | [7] 97.6%

Cn1cnc([N+](=O)[O-])c1Sc1nc(N)nc2nc[nH]c12
inactive: [1] 47.2% | [2] 25% | [4] 15.1% | [5] 23% | [6] 19.6% | [7] 23.5%

Cc1cccc2nnc(-c3ccccc3)n12
inactive: [1] 115% | [2] 112% | [4] 97% | [5] 104% | [6] 102% | [7] 108%

CN1CCN(CCCOc2ccc3ncnc(Nc4ccc(OCc5cccc(F)c5)c(Cl)c4)c3c2)CC1
active: [1] -15.6% | [2] -88.4% | [4] -69.2% | [5] -87.9% | [6] -80.9% | [7] -56%

FC(F)(F)c1cc(-c2nnc3n2N=C(N2CCCC2)CS3)cc(C(F)(F)F)c1
inactive: [1] 64% | [2] 96.8% | [3] 95.9% | [4] 95.3% | [5] 42.5% | [7] 89.2%

CC1CN(C2CCCCC2)C(=O)NC1=O (centres undefined)
inactive: [1] 93% | [2] 112% | [3] 102% | [4] 101% | [5] 101% | [7] 111%

c1ccc(-c2n(Cc3ccc4ccccc4c3)cc[n+]2Cc2ccc3ccccc3c2)cc1
active: [1] -0.722% | [2] -73.2% | [3] -50.7% | [4] -65.8% | [5] -91.6% | [6] -59.9% | [7] -81.5%

CN(C)CCCNc1nn2c(=O)c3ccccc3nc2c2ccccc12
inactive: [1] 92.5% | [2] 74.7% | [3] 57.9% | [4] 26.7% | [5] 25.2% | [6] 70.6% | [7] 66.1%

COc1ccc(-c2cc(-c3cccnc3)nc3sc(C(=O)Nc4ccccc4)c(N)c23)cc1OC
inactive: [1] 55.8% | [2] 76.1% | [3] 85.5% | [4] 65.4% | [5] 50.5% | [6] 80.3% | [7] 61.3%

COC(=O)C1=CCC(n2cnc3c(N)ncnc32)O1 (centres undefined)
inactive: [1] 102% | [2] 102% | [3] 106% | [4] 120% | [5] 98.6% | [7] 100%

COc1ccc([N+](=O)[O-])c(S(=O)(=O)c2ccc(Cl)cc2)n1
inactive: [1] 65.2% | [2] 40.9% | [3] 14.4% | [4] 18.1% | [5] 20.9% | [6] 104% | [7] 97.7%

CCc1ccc(-c2nc(SCC(=O)NC3CCCCC3)n[nH]2)cc1
inactive: [1] 81.7% | [2] 59.2% | [3] 80.5% | [4] 88.8% | [5] 74.2% | [6] 76.3% | [7] 82.2%

O=C(CNC(=O)c1cccc2ccccc12)Nc1ccccc1Cc1ccccc1
active: [2] -8.01% [5 µM]
inactive: [1] 37.7% [5 µM] | [4] 23.5% [5 µM] | [5] 14.6% [5 µM] | [6] 87.1% [5 µM] | [7] 36% [5 µM]

Cc1cc(C)cc(S(=O)(=O)n2ccc(-c3ccc4c(c3)CCC(C)(C)O4)n2)c1
inactive: [1] 58.2% | [2] 93.8% | [3] 88.3% | [4] 81.5% | [5] 77.8% | [6] 88.2% | [7] 82.7%

CCOC(=O)N1CCC(N=C2CSc3nnc(-c4cc(C(F)(F)F)cc(C(F)(F)F)c4)n3N2)CC1
inactive: [1] 34% | [2] 24.9% | [3] 36.2% | [4] 13.6% | [7] 34.5%
active: [5] -10.9%

COc1cc(/C=C/C(=O)c2c(C)n([O-])c3ccc(Cl)cc3[n+]2=O)cc(OC)c1OC
inactive: [1] 58.6% | [2] 84.1% | [3] 82.2% | [4] 42.2% | [5] 62.6% | [6] 106% | [7] 96.2%

COC(=O)[C@H](Cc1cn(C)cn1)NC(=O)[C@@H](NC(=O)Nc1cc(C(F)(F)F)cc(C(F)(F)F)c1)C(C)C
active: [1] -71.8% [100 µM] | [2] -87.3% [100 µM] | [3] -47.5% [100 µM] | [4] -64.1% [100 µM] | [5] -91.6% [100 µM] | [7] -88.7% [100 µM]

COc1ccc(NC(=O)[C@@H]2C[C@H]2c2ccccc2)c(C(N)=O)c1
inactive: [1] 91.1% | [2] 51.8% | [3] 90.9% | [4] 97.7% | [5] 108% | [6] 94.7% | [7] 87.4%

NC(=O)c1cc(Cl)ccc1NC(=O)c1ccccc1-c1ccccc1
active: [2] -63.7%
inactive: [1] 26.9% | [3] 27.4% | [4] 25.4% | [5] 23.2% | [6] 49.3% | [7] 16.9%

COc1cnc2c(c1)C(=O)c1c-2n(CCCN2CCNCC2)c(=O)c2cc(F)ccc12
active: [1] 9.02% | [2] -41.3% | [3] -53.7% | [5] -82.5% | [7] -13.1%
inactive: [4] 11.7%

CC(NC(N)=S)c1ccccc1 (centres undefined)
inactive: [1] 89.6% | [2] 106% | [3] 98.7% | [4] 94.5% | [5] 107% | [7] 104%

COc1ccc(NC(=O)c2ccccc2-c2ccccc2)c(C(N)=O)c1
active: [2] -22.6%
inactive: [1] 34% | [3] 24.7% | [4] 25.5% | [5] 27% | [6] 76.7% | [7] 19.2%

Cc1cnc2nc(-c3ccc(N(C)C)cc3)cn2c1
inactive: [1] 89.8% | [2] 96.3% | [3] 116% | [4] 92.1% | [5] 97.2% | [6] 111% | [7] 104%

O=C(Nc1nn2c(-c3cc(C(F)(F)F)cc(C(F)(F)F)c3)nnc2s1)C1CCCC1
active: [4] 6.67% | [5] -29.7%
inactive: [1] 11.6% | [2] 12.5% | [3] 15.5% | [7] 11.1%

CCCc1n(Cc2ccc3ccccc3c2)cc[n+]1Cc1ccc2ccccc2c1
active: [1] -3.21% | [2] -50.8% | [3] 8.13% | [4] -16.7% | [5] 1.39% | [7] -63.7%
